An excerpt weighted towards active compounds, which were near 3.1% of everything screened.
HSP90 inh = HSP90 inhibitors, primary screen, cell lysate, luminescence | inhibition, % at 5.6 µM | Rabbit reticulocyte lysate, luciferase refolding luminescence, 3 h | hit rate 0.91% among 290,000;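 active = inhibition above the screen-wide mean plus 3 SD, computed separately per campaign, cut at about 16% in these data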;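 note: 0% = DMSO wells and 100% = 60 µM geldanamycin wells; inhibitors lower the luminescence because luciferase stays unfolded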
HIF activator = HIF pathway transcriptional activators, primary screen, cell-based, U2OS HRE-luciferase, luminescence | U2OS HRE-luciferase reporter; normalized: DMSO 0%, desferrioxamine 100% | activation, % at 7.5 µM (by protocol) | AID 1910, 2009 | hit rate 0.32% among 300,000;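 active = mean activation of at least 10% of the iron chelator positive control signal, with at least half of replicates also reaching 10%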
ARNT-TACC3 inh = disruptors of ARNT/TACC3 protein interaction, primary screen, biochemical, AlphaScreen, single concentration | AlphaScreen His-ARNT PAS-B/GST-TACC3 binding, luminescence; TACC3 fragment carries E629A point mutation | hit rate 0.66% among 390,000 | Transforming acidic coiled-coil-containing protein 3 (Homo sapiens), Q9Y6A5 | inhibition, % at 9.99 µM;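 active = mean inhibition of replicates at least 50% and at least half of replicates each reaching 50%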;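 note: 0% = complete ARNT plus TACC3 wells and 100% = ARNT alone without TACC3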
HSF1 inh = HSF1 inhibitors in luciferase reporter cells, primary screen, cell-based, NIH3T3, luminescence. NIH3T3-HGL HSE-luciferase, MG132-induced, luminescence 8 h; active compounds read low. hit rate 0.77% among 300,000. activity change, negative = inhibition, % at 7.5 µM (by protocol);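 active = more than half of replicate wells show activity change below -50%, luminescence cut by over half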;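 note: luciferase reports HSF-1 transcriptional activity via heat shock element; 0% = median of DMSO wells and -100% = zero luminescence signal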
HSF-1 act = HSF-1 activators, primary screen, NIH3T3-HGL cells, MG132 stress, luminescence, single point; NIH3T3-HGL HSF-1 luciferase reporter, 8 h; 100% = twice DMSO control signal; hit rate 1.7% among 300,000; AID 504408, 2011; activation, % at 9 µM;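 active = mean replicate activation of at least 50% with a set share of replicates each reaching 50%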;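 note: 0% = median of the neutral control wells and 100% = twice that signal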
Starred values were filed as active, the others as inactive; / = no result shown.

SMILES	HSP90 inh	HIF activator	ARNT-TACC3 inh	HSF1 inh	HSF-1 act
COc1cccc(N(CC(=O)N2CCN(C)CC2)S(=O)(=O)c2ccc(C)cc2)c1	-3	-2	0	-85*	-88
CO[C@H]1CC[C@H]2CCN(C)C(=O)[C@H](C)[C@H](OC)CN(C)C(=O)c3cccc(C#N)c3OC[C@@H]1O2	/	/	2	/	/
CO[C@H]1CN(C)C(=O)c2cc(NC(=O)Nc3ccccc3)ccc2OC[C@H](C)N(C(=O)CC2CC2)C[C@@H]1C	/	/	-2	/	/
Cc1cc(NC(=O)CSc2nc3c(sc4ccccc43)c(=O)n2CCc2ccccc2)n[nH]1	2	-1	/	39	37
C/C(N)=C(/C#N)C(=O)COC(=O)c1cc(C)n(-c2ccc(F)cc2)c1C	0	2	-2	52	84*
CCCNC(=O)C[C@H]1CC[C@H]2[C@H](COc3ccc(NS(=O)(=O)CC)cc3C(=O)N2C)O1	/	/	3	/	/
COc1ccc(C2CC(c3ccccc3)=NN2C(=O)c2cccs2)cc1 (configuration not stated)	-4	3	-3	51	71*
Cc1ccc(NC(=O)c2ccc(OC(=O)COc3ccc(Cl)cc3C)cc2)cc1	1	1	8	31	59*
CCN(C(=O)c1ccc2c(SCC(=O)O)c3c(nc2c1)CCC3)c1cc(Cl)ccc1OC	-2	0	-1	-73*	-79
CCc1ccc(CSc2nccn2-c2ccccc2)cc1	5	0	30	2	7
CC(NC(=O)CSc1nc2ccccc2c(=O)[nH]1)c1ccccc1 (configuration not stated)	-1	1	-3	11	14
COc1ccc(CCNC(=O)C2CCCN(Cc3nc(-c4ccccc4C)oc3C)C2)cc1OC (configuration not stated)	6	-1	-18	29	72*
O=C(CCc1ccccc1)N/N=C\C1CC=CCC1 (configuration not stated)	-3	-1	0	-5	-16
COC(=O)c1sccc1NC(=O)Nc1cccc(F)c1	-3	0	-3	33	77*
CCCN1[C@H](C(=O)N[C@@H](C)c2ccccc2)[C@@H](CO)[C@@H]2Cn3c(ccc(-c4ccccc4)c3=O)[C@@H]21	/	/	1	/	/
COC(=O)C[C@H]1CC[C@H]2[C@H](COc3ccc(NC(=O)Nc4cccc(Cl)c4)cc3C(=O)N2C)O1	/	/	25	/	/
C[C@@H]1CCCCO[C@H](CN(C)C)[C@H](C)CN([C@H](C)CO)C(=O)c2cc(NC(=O)Nc3cccc4ccccc34)ccc2O1	/	/	17	/	/
Cc1ccc2c(c1)c1c(n2CC(O)Cn2nc(C)c(Br)c2C)C(=O)CCC1 (configuration not stated)	1	0	/	12	-1
COc1ccc(C)cc1NC(=O)CSc1nnc(COc2ccccc2)n1Cc1ccco1	3	0	0	3	-1
COC(=O)c1c(C)noc1-c1snnc1C	-2	1	/	-10	3
Nc1cccc(-c2nc3ccccc3s2)c1	-3	2	-4	11	28
CC(C)(C)n1ncc2c(=O)n(CC(=O)c3ccccc3)cnc21	-4	3	/	17	24
CCN(CC)c1ccc(/C=N/Nc2nc(C)cc(=O)[nH]2)c(O)c1	-3	57*	64*	-2	12
c1ccc(-c2csc(Nc3ncccn3)n2)cc1	2	2	-2	24	42
N#CCCN1CCN(C(=S)c2ccc(-c3ccc(Cl)c(Cl)c3)o2)CC1	0	1	7	61	100*
SMILES	HSP90 inh	HIF activator	ARNT-TACC3 inh	HSF1 inh	HSF-1 act
CCOC(=O)c1c(-c2ccc(C)o2)csc1NC(=O)CSc1nnc(C)s1	4	0	0	24	33
COc1ccc(-c2cc(C(=O)N3CCCCCC3)no2)cc1	10	1	0	25	60*
CCN(CC)c1ccc(/C=C2/C(=O)N(c3ccc([N+](=O)[O-])cc3)N=C2N2CCOCC2)cc1	2	0	/	41	92*
CCCCCNc1nc(-c2ccccc2)cs1	5	2	/	19	55*
Cc1ccc(S(=O)(=O)Nc2cc(-c3ccc(Cl)cc3)nn2C)cc1	0	19*	/	-10	2
Cc1nnc(-c2cnn(-c3ccccc3)c2N)n1Cc1cccc(C(F)(F)F)c1	-6	0	3	-60*	-69
O=C(NC(=S)Nc1ccccn1)c1cccc([N+](=O)[O-])c1	1	709*	17	2	17

Bioassay records: PubChem BioAssay, several laboratories
